From PubChem BioAssay come the findings set out here.

Several values for one entry are separate records, joined by “and”; a condition that tells them apart may be missing. Equal values may be shown once. Results filed as inconclusive are left out. Activity calls are given as the source filed them.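 How the source made its calls, unless noted: active means normalized viability below 100% at a tested concentration; inactive means the rest.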

By AC50 is commonly meant the concentration giving half of the maximal activity seen. In general, viability refers to a read-out of living cells in per cent, often relative to untreated cells.

A short description of assay [1]: growth inhibition of DIPG glioma cells, dose response, cell-based, SU-DIPG-XIII, MIPE4.0, CellTiter-Glo, qHTS (AID 1347061; cut-off not given, nearly all actives have AC50 up to about 37 µM;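 further: cells exposed to compound for 48 hours before readout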). The note with it: SU-DIPG-XIII viability, CellTiter-Glo ATP luminescence. (In general: ATP-based viability assays read luminescence as a measure of living cells.)
Assay [2] in a line: growth inhibition of DIPG glioma cells, dose response, cell-based, JHH-DIPG-1, MIPE4.0, CellTiter-Glo, qHTS (AID 1347062; cut-off not given, nearly all actives have AC50 up to about 27 µM). The note with it: JHH-DIPG-1 viability, CellTiter-Glo ATP luminescence.
Assay [3] can be described thus: sensitizers of A549 cells to miR-34 induction, primary screen, imaging, A549 dox-inducible miR-34, nuclei and caspase counts (AID 1347080;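 active means compounds whose cell count with miR-34 switched on is under 0.7 times the count with it off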). The note with it: A549 miR-34 inducible, Hoechst nuclei count, 48 h.
A short description of assay [4]: survival rescue of mitochondrial mutant cells in low glucose, primary screen, MELAS cybrids, Rieske KO mouse fibroblasts, CellTiter-Glo (AID 1508586;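 active means mean z-score across replicates of 1.96 or higher in either the MELAS or the Rieske mutant cell line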;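 further: z relative to plate mean and SD of compound and empty wells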).
A short description of assay [5]: growth inhibition of DIPG glioma cells, dose response, cell-based, SU-DIPG-XIII, MIPE5.0, CellTiter-Glo, qHTS (AID 1347064; cut-off not given, nearly all actives have AC50 up to about 23 µM;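 on AC50: cells exposed to compound for 48 hours before the viability read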). The note with it: SU-DIPG-XIII viability, CellTiter-Glo ATP luminescence.
Assay [6] can be described thus: SU-DIPG-VI glioma cell viability, MIPE4.0 library, CellTiter-Glo luminescence, qHTS (AID 1347066; cut-off not given, nearly all actives have AC50 up to about 30 µM;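 further: cells exposed to compound for 48 hours before readout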). Conditions: CellTiter-Glo ATP luminescence.
Assay [7] in a line: JHH-DIPG-1 glioma cell viability, MIPE5.0 library, CellTiter-Glo luminescence, qHTS (AID 1347067; cut-off not given, nearly all actives have AC50 up to about 26 µM;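 further: cells exposed to compound for 48 hours before readout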). Conditions: JHH-DIPG-1 glioma viability, CellTiter-Glo ATP luminescence.
A short description of assay [8]: SU-DIPG-XXV glioma cell viability, MIPE5.0 library, qHTS (AID 1347068; cut-off not given, nearly all actives have IC50 up to about 30 µM). Background: qHTS replaces the single test concentration by a dilution series.
The nature of assay [9]: growth inhibition of DIPG glioma cells, dose response, cell-based, SU-DIPG-IV, MIPE4.0, CellTiter-Glo, qHTS (AID 1347063; cut-off not given, nearly all actives have AC50 up to about 30 µM;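 further: compound exposure lasted 48 hours before the viability readout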). The note with it: SU-DIPG-IV viability, CellTiter-Glo ATP luminescence.
The nature of assay [10]: viability loss in pontine glioma line – cell-based, SU-DIPG-XXV, MIPE5.0, CellTiter-Glo, qHTS, dose response (AID 1347065; cut-off not given, nearly all actives have AC50 up to about 26 µM;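 further: cells exposed to compound for 48 hours before ATP readout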). Conditions: CellTiter-Glo ATP luminescence.
Assay [11] can be described thus: modifiers of HSF1 nuclear foci, imaging, Selleck Cancer Library (AID 1347162; in the data active means plate-normalised HSF1 focus index below about 0.46). Conditions: human cells, at 10 µM; SSMD: measured here: HSF1 foci SSMD mean; cell count: measured here: cell number; plate-normalised HSF1 focus index: stronger effect = lower value.
The nature of assay [12]: ovarian cancer cell viability with rucaparib, profiling panel, oncology-focused library, rucaparib conditional (AID 1508598). Conditions: patient-derived ovarian cancer cells, CellTiter-Glo viability, 144 h, stronger effect = lower value.
The mark [13] stands for this setting: stronger effect = lower value, cell number ratio, induced over uninduced.
[14] abbreviates: measured here: relative caspase fold change +Dox/-Dox.
[15] abbreviates: measured here: total cells with miR-34 induction, stronger effect = lower value.
Where [16] appears, read: measured here: total cells without miR-34 induction.
The mark [17] stands for this setting: MELAS cybrid survival, CellTiter-Glo 48 h, stronger effect = higher value.
The mark [18] stands for this setting: Rieske KO mouse fibroblast survival, CellTiter-Glo 72 h.

Take `Cc1coc2c1C(=O)C(=O)c1c-2ccc2c(C)cccc12`: the outcome in assay [1] and in assay [2] was inactive. Besides, the values for the fold change in [3] (setting [13]) and in [3] (setting [14]) were 0.847 (inactive) and 1.93, respectively. The values for the cell count in [3] (setting [15]) and in assay [3] (setting [16]) were 7470 and 8830, respectively. For the same compound, the results for the z-score in assay [4] (setting [17]) and in assay [4] (setting [18]) were -0.324 (inactive) and -1, respectively.

For `CCOC(=O)N1c2ccc(C(F)(F)F)cc2[C@@H](N(Cc2cc(C(F)(F)F)cc(C(F)(F)F)c2)C(=O)OC)C[C@H]1CC`, the result in [1], in assay [5], in assay [6], in assay [7] and in [8] was inactive.

With `CN(C)c1cc(NC(=O)CNC(C)(C)C)c(O)c2c1C[C@H]1C[C@H]3[C@H](N(C)C)C(=O)C(C(N)=O)=C(O)[C@@]3(O)C(=O)C1=C2O`, the outcome in assay [1], in assay [2] and in assay [6] was inactive. Besides, the values for the z-score in assay [4] (setting [17]) and in assay [4] (setting [18]) were 0.577 (inactive) and 0.0397, respectively.

As to `CN1CCN(c2cc(C(=O)Nc3ccc4c(c3)-c3c(c(C(N)=O)nn3-c3ccc(F)cc3)CC4)c(Cl)cn2)CC1`, the AC50 was 9.35 µM (active) in assay [1]; 18.7 µM (active) in [9]; 14.8 µM (active) in assay [5]; 10.5 µM (active) in assay [10]; 23.5 µM (active) in [6]; 13.2 µM (active) in assay [7].

With `N#Cc1ccc(NC(=O)Nc2ccccc2Br)c2n[nH]nc12`, in [1], the call was inactive. Moreover, in assay [10], the outcome was inactive. Further, in assay [11], the SSMD is -0.0129, the cell count turned out to be 7440 and the plate-normalised HSF1 focus index is 1 (inactive).

As for `C[C@H](NC(=O)Cc1cc(F)cc(F)c1)C(=O)N[C@@H]1C(=O)N(C)c2ccccc2-c2ccccc21`, the AC50 in [1] is 18.7 µM (active). Besides, the call in assay [10], in assay [6], in assay [7] and in assay [8] was inactive. In [11], this compound gave an SSMD of -0.743. In addition, the cell count in assay [11] was 5760. In addition, the plate-normalised HSF1 focus index in assay [11] was 0.981 (inactive). Also, the viability is 117% (inactive) in assay [12] (at 0.000305 µM, OCI-C5x cells, with rucaparib 10 µM, 100% = cells with rucaparib alone); 120% (inactive) in assay [12] (at 0.000305 µM, OCI-C5x cells, without rucaparib); 94.9% (active) in assay [12] (at 0.000305 µM, OCI-P5x cells, with rucaparib 20 µM, 100% = cells with rucaparib alone); 97.1% (active) in [12] (at 0.000305 µM, OCI-P5x cells, without rucaparib); 121% (inactive) in [12] (at 0.00122 µM, OCI-C5x cells, with rucaparib 10 µM, 100% = cells with rucaparib alone); 124% (inactive) in assay [12] (at 0.00122 µM, OCI-C5x cells, without rucaparib). Further, the viability in assay [12] (at 0.00122 µM, OCI-P5x cells, with rucaparib 20 µM, 100% = cells with rucaparib alone) is 93.1% (active); in assay [12] (at 0.00122 µM, OCI-P5x cells, without rucaparib), 102% (inactive); in assay [12] (at 0.00488 µM, OCI-C5x cells, with rucaparib 10 µM, 100% = cells with rucaparib alone), 118% (inactive); in [12] (at 0.00488 µM, OCI-C5x cells, without rucaparib), 127% (inactive); in assay [12] (at 0.00488 µM, OCI-P5x cells, with rucaparib 20 µM, 100% = cells with rucaparib alone) it was 90.9% (active); in assay [12] (at 0.00488 µM, OCI-P5x cells, without rucaparib) it was 102% (inactive). Also, the viability in [12] (at 0.0195 µM, OCI-C5x cells, with rucaparib 10 µM, 100% = cells with rucaparib alone) was 122% (inactive); in [12] (at 0.0195 µM, OCI-C5x cells, without rucaparib) it was 129% (inactive); in [12] (at 0.0195 µM, OCI-P5x cells, with rucaparib 20 µM, 100% = cells with rucaparib alone), 101% (inactive); in assay [12] (at 0.0195 µM, OCI-P5x cells, without rucaparib), 97.6% (active); in assay [12] (at 0.0781 µM, OCI-C5x cells, with rucaparib 10 µM, 100% = cells with rucaparib alone), 122% (inactive); in assay [12] (at 0.0781 µM, OCI-C5x cells, without rucaparib) it was 132% (inactive). Moreover, the viability is 96.3% (active) in [12] (at 0.0781 µM, OCI-P5x cells, with rucaparib 20 µM, 100% = cells with rucaparib alone); 104% (inactive) in assay [12] (at 0.0781 µM, OCI-P5x cells, without rucaparib); 131% (inactive) in assay [12] (at 0.313 µM, OCI-C5x cells, with rucaparib 10 µM, 100% = cells with rucaparib alone); 145% (inactive) in assay [12] (at 0.313 µM, OCI-C5x cells, without rucaparib); 90.1% (active) in assay [12] (at 0.313 µM, OCI-P5x cells, with rucaparib 20 µM, 100% = cells with rucaparib alone); 99.7% (active) in [12] (at 0.313 µM, OCI-P5x cells, without rucaparib). For the same compound, the viability was 142% (inactive) in assay [12] (at 1.25 µM, OCI-C5x cells, with rucaparib 10 µM, 100% = cells with rucaparib alone); 144% (inactive) in [12] (at 1.25 µM, OCI-C5x cells, without rucaparib); 97.9% (active) in assay [12] (at 1.25 µM, OCI-P5x cells, with rucaparib 20 µM, 100% = cells with rucaparib alone); 99% (active) in assay [12] (at 1.25 µM, OCI-P5x cells, without rucaparib); 146% (inactive) in assay [12] (at 5 µM, OCI-C5x cells, with rucaparib 10 µM, 100% = cells with rucaparib alone); 141% (inactive) in assay [12] (at 5 µM, OCI-C5x cells, without rucaparib). The viability in [12] (at 5 µM, OCI-P5x cells, with rucaparib 20 µM, 100% = cells with rucaparib alone) is 87.4% (active); in [12] (at 5 µM, OCI-P5x cells, without rucaparib), 90.3% (active).

Take `O=c1cc(-c2ccc(O)c(O)c2)oc2cc(O)cc(O)c12`: the result in [1], in assay [9] and in assay [6] was inactive. Also, the fold change in assay [3] (setting [13]) is 0.817 (inactive) and 1 (inactive) and 0.947 (inactive); in assay [3] (setting [14]), 1.18 and 0.969 and 1.11. The cell count was 7040 and 6030 and 8740 in [3] (setting [15]); 8620 and 6020 and 9220 in assay [3] (setting [16]). Moreover, the z-score in assay [4] (setting [17]) was -0.397 (inactive) and 1.32 (inactive); in assay [4] (setting [18]), -0.97 and -0.213.
